# Unmarked numbers belong to inactive results. Inconclusive results are not listed. Activity calls are given as the source filed them. Unless noted, calls follow the shape of the dose curve; as a rule, active = well fitted curve in the direction sought with a large enough effect; inconclusive = small, poorly fitted or top-dose-only effect, or another doubt; inactive = no such curve, though single readings can be large; an effect the other way counts as inactive or inconclusive.
# Experiments:
# [1] = target: Lysosomal acid glucosylceramidase (Homo sapiens) (UniProt P04062); assay: Glucocerebrosidase-p2 (AID 348; in the data active = potency below about 10 µM; also: potency is read from the fitted curve at half-maximal effect); conditions: purified GBA, blue fluorogenic substrate, 40 min
# Chain of Lysosomal acid glucosylceramidase (Homo sapiens) (P04062 whole entry, looked up): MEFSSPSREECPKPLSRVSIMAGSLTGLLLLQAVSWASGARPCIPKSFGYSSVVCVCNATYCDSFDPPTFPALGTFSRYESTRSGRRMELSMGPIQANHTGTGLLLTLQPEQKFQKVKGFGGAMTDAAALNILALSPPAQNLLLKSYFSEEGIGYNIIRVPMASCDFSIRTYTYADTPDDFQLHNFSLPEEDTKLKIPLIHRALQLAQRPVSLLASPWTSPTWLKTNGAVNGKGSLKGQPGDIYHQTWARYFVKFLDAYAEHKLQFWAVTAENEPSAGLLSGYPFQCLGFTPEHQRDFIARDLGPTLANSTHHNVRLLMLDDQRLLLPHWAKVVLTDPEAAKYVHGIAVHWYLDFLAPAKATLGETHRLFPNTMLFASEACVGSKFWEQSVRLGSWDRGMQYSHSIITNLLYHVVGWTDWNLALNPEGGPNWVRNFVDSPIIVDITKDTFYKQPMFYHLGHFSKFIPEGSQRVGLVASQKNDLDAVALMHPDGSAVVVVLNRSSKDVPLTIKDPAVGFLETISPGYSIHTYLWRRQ
# Outline: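 Normal human glucocerebrosidase (0.2 nM) with blue fluorogenic substrate (80 uM final) in citrate/phosphate pH 5.9 with 10mM sodium taurocholate, 0.01% tween-20; 40 min RT, NaOH/glycine stop; fluorescence Ex 365/Em 440; AC50 from a titration from 0.6 nM upwards.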
# [2] = AP1 Signaling Pathway (AID 357; active = well fitted curve in either direction with a large enough effect, not every such curve was filed as active;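 also: ME-180 reporter cells stimulated with EGF at its EC50 level; % is scaled to controls: 0 for no effect and ±100 for the full control effect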); conditions: ME-180 AP-1-bla reporter, EGF-induced, beta-lactamase ratio, 5 h; at 7.69 µM (top of the series) unless noted
# Outline: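 Read-out was the 460nm/530nm emission ratio (excitation 405nm) after CCF4 loading for 2.5 hours at room temperature. Cells carried an AP-1-driven beta-lactamase reporter, were stimulated with EC50 EGF plus compound for 5 hours, and AC50 values came from titrations.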
# [3] = target: Cytochrome P450 1A2 (Homo sapiens) (UniProt P05177); assay: p450-cyp1a2 (AID 410; calls by dose curve; also: potency is read from the fitted curve at half-maximal effect); conditions: recombinant CYP1A2, luciferin-ME demethylation, luminescence; series mostly up to 57 µM
# Chain of Cytochrome P450 1A2 (Homo sapiens) (P05177 whole entry, looked up): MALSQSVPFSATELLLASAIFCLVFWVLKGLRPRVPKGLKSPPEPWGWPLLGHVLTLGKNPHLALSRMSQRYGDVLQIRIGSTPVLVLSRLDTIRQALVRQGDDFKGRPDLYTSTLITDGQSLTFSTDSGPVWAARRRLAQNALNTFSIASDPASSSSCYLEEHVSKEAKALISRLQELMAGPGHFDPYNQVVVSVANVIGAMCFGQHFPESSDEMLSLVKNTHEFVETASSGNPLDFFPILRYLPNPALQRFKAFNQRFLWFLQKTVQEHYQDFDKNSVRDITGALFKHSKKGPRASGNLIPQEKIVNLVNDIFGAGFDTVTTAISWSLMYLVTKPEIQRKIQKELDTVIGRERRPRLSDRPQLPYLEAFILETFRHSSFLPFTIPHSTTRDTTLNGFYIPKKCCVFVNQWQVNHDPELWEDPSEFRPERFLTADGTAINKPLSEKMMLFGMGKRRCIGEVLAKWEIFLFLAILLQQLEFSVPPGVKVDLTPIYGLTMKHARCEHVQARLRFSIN
# Outline: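 O-Demethylation of luciferin 6' methyl ether by human CYP1A2 is monitored as luciferase luminescence. Substrate sits at Km (100uM); enzyme is 20nM. Values are scaled to 57 uM furafylline as maximal inhibition.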
# [4] = NFAT Signaling Pathway (AID 444; active = well fitted curve in either direction with a large enough effect, not every such curve was filed as active;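 also: carbachol stimulus at about its EC50 of 1 µM final; % is scaled to controls: 0 for no effect and ±100 for the full control effect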); conditions: Jurkat NFAT-bla M1, carbachol, beta-lactamase ratio, 5 h; at 7.69 µM (top of the series) unless noted
# Outline: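 Read-out: CCF4 FRET ratio (460 nm/530 nm) after 1 h RT dye loading, used for %activity and AC50 from titration series. Cells: Jurkat NFAT-β-lactamase/M1 line, treated with compound plus 1 uM carbachol for 5 h, 37 °C.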
# [5] = Stat Signaling Pathway (AID 446; active = well fitted curve in either direction with a large enough effect, not every such curve was filed as active;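 also: ME-180 cervical cancer cells given 40 pM IL-6 alongside compound; SIE-controlled beta-lactamase reporter measured as 460/530 nm FRET emission ratio; % is scaled to controls: 0 for no effect and ±100 for the full control effect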); conditions: ME-180 (cervical carcinoma) SIE beta-lactamase reporter, IL-6 stimulated, 5 h; at 7.69 µM (top of the series) unless noted
# Outline: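 Overnight-plated ME-180 cells bearing a STAT Inducible Element beta-lactamase reporter; 5 h co-exposure to compound and 40 pM IL-6; values normalized to 300 pM IL-6 and 125 nM JAK inhibitor controls.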
# [6] = target: Glucocorticoid receptor (Homo sapiens) (UniProt P04150); assay: GR-GFP Redistribution (AID 450;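 active = compounds whose dose series gives a full or clear partial fitted curve of increased nuclear translocation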; also: potency is read from the fitted curve at half-maximal effect); conditions: U2OS GR-GFP nuclear translocation, laser cytometry, 2 h
# Chain of Glucocorticoid receptor (Homo sapiens) (P04150 whole entry, looked up, the tested form may be a part): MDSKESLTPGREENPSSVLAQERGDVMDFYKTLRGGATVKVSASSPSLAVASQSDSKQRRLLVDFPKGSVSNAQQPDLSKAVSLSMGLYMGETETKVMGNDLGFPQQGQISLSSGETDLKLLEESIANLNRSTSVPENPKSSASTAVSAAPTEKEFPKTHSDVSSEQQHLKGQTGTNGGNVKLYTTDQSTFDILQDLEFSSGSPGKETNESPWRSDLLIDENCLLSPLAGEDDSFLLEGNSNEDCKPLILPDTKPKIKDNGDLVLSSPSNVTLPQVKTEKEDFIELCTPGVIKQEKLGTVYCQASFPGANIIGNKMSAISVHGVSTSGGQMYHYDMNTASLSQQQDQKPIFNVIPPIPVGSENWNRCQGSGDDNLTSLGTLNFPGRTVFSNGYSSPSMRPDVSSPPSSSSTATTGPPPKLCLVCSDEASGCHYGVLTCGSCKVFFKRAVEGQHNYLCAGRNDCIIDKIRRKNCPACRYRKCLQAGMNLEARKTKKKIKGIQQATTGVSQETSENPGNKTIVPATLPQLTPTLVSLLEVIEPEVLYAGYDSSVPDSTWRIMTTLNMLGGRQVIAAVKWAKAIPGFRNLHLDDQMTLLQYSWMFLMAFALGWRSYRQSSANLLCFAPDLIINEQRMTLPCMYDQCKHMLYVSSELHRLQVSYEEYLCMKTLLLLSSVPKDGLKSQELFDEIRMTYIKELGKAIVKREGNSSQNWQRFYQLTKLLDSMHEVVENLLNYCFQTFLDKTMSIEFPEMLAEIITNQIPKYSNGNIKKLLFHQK
# [7] = target: Glucocorticoid receptor (Homo sapiens) (UniProt P04150); assay: GR-EFC Redistribution (AID 451; calls by dose curve; also: potency is read from the fitted curve at half-maximal effect); conditions: CHO-K1 GR-EFC translocation, beta-gal luminescence, 2 h
# Outline: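 Translocation of GR-ED fusion to nuclear EA restores b-gal, read by luminescence after 1 h room-temperature detection. Engineered CHO-K1 biosensor cells, 1,000/well, exposed 2 h at 37 C to titrations up to 46 uM final.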
# [8] = target: Mitogen-activated protein kinase 10 (Mus musculus) (UniProt Q61831); assay: JNK3 AlphaScreen Assay (AID 530; active = well fitted curve in either direction with a large enough effect, not every such curve was filed as active;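 also: kinase came from lysate of stimulated human HepG2 cells; signal reports phosphorylation of biotinylated GST-cJun 1-79 at Ser73 with 10 µM ATP; % is scaled to controls: 0 for no effect and ±100 for the full control effect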); conditions: JNK3 lysate, c-Jun phosphorylation; series mostly up to 57.1 µM
# Outline: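 qHTS titrations with 15 min compound pre-incubation before adding ATP (10 uM final). Read-out: AlphaScreen of Ser73-phosphorylated biotin-GST-cJun using HepG2 lysate JNK3 activated by IL-1β and TNFα.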
# [9] = target: 3',5'-cyclic-AMP phosphodiesterase 4B (Homo sapiens) (UniProt Q07343); assay: qHTS Assay for Inhibitors of PDE-IV (AID 607; active = well fitted activation curve with a large enough effect in the main read-out, with a control signal flat, not every such curve was filed as active; also: % of control where 0% means no effect); conditions: HEK293 ACTOne CNG channel cells, membrane potential fluorescence; series mostly up to 22.9 µM
# Chain of 3',5'-cyclic-AMP phosphodiesterase 4B (Homo sapiens) (Q07343 whole entry, looked up): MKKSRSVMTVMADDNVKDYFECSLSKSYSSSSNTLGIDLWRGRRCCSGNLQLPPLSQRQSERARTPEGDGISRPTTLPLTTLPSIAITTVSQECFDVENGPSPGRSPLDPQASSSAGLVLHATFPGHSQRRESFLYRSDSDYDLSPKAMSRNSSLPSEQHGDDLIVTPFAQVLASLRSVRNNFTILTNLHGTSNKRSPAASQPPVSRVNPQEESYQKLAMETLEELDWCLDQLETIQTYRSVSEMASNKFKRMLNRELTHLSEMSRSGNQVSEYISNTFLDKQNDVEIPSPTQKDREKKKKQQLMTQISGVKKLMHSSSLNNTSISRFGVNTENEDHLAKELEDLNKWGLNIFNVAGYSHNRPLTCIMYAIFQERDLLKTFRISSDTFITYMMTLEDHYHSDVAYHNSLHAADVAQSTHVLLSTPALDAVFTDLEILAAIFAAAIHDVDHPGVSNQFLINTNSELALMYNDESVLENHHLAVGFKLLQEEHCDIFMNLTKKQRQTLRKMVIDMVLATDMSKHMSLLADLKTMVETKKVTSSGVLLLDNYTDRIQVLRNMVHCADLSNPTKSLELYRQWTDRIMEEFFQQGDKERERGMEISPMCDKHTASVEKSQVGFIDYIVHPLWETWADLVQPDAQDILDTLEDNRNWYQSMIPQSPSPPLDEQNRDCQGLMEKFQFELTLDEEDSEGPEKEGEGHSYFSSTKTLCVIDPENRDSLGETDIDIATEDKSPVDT
# Outline: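 Live HEK293 cells with a modified cyclic nucleotide-gated (CNG) channel report intracellular cAMP via membrane-potential dye fluorescence (ex 535/em 590 nm). Endogenous PDE-IV was targeted. Compounds were tested at up to 22.9 uM final; RO 20-1724 100 uM served as control.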
# [10] = target: Cytochrome P450 3A4 (Homo sapiens) (UniProt P08684); assay: qHTS Assay for Activators of Cytochrome P450 3A4 (AID 885); conditions: recombinant CYP3A4, Luciferin-PPXE luminescence, 60 min; series mostly up to 57.1 µM; also: nearly all actives have a fitted effect of over 65% in size
# Chain of Cytochrome P450 3A4 (Homo sapiens) (P08684 whole entry, looked up): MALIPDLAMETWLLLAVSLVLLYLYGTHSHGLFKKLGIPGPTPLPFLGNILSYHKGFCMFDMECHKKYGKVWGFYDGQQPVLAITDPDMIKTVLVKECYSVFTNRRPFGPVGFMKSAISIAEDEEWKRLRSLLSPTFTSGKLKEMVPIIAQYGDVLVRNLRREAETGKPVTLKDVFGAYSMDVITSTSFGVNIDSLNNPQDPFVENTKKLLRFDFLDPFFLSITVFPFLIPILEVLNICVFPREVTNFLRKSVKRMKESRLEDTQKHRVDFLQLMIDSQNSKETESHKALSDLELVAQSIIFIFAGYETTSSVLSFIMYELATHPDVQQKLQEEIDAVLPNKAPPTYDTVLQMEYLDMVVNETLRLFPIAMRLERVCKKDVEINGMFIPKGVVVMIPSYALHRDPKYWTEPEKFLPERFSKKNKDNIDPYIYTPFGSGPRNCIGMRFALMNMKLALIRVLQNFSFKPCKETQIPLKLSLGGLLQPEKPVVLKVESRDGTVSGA
# Outline: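 Using 20nM recombinant human CYP3A4 in potassium phosphate (200mM), substrate Luciferin-PPXE at 25uM, luminescent luciferin detection followed a 60-min RT NADPH reaction; data scaled to 57 uM ketoconazole.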
# [11] = target: Dual specificity protein kinase CLK4 (Homo sapiens) (UniProt Q9HAZ1); assay: qHTS Assay for Inhibitors of CDC-like Kinase 4 (Kinase-Glo Assay) (AID 1770); conditions: recombinant Clk4, Kinase-Glo ATP depletion luminescence; series mostly up to 66.7 µM; also: nearly all actives have a fitted effect of over 65% in size; also: potency is read from the fitted curve at half-maximal effect
# Chain of Dual specificity protein kinase CLK4 (Homo sapiens) (Q9HAZ1 whole entry, looked up): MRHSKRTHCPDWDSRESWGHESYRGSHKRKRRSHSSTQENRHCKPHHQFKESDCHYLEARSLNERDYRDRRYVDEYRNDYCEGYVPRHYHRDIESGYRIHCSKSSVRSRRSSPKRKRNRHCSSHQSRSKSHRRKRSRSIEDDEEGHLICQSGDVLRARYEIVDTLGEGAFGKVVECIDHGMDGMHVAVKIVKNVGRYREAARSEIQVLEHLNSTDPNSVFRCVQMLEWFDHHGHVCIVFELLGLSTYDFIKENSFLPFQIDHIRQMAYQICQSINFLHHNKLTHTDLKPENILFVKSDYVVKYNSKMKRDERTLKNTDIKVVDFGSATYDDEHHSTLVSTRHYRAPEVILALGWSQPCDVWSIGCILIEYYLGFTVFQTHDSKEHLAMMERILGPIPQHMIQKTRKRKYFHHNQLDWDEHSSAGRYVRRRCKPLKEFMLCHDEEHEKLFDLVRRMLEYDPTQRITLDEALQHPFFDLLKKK
# Outline: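 Recombinant human Clk4 (25 nM) phosphorylated RS repeat peptide (100 uM) with 1 uM ATP in Tris pH 7.5/MgCl2/EGTA/DTT/Triton buffer for 4.5 h at room temperature. Residual ATP was quantified by Kinase-Glo luciferase luminescence.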
# [12] = target: Dual specificity protein kinase CLK4 (Homo sapiens) (UniProt Q9HAZ1); assay: qHTS Assay for Inhibitors of CDC-like Kinase 4 (ADP-Glo Assay) (AID 1771); conditions: recombinant CLK4, ADP-Glo luminescence; series mostly up to 80 µM; also: nearly all actives have a fitted effect of over 70% in size; also: potency is read from the fitted curve at half-maximal effect
# Outline: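 Compounds are pin-transferred onto substrate mix (100 uM RS peptide, 1 uM ATP), then 25 nM Clk4 is added. After 1 hr at room temperature, ADP-Glo reagent runs 45 min, detection reagent 30 min, then luminescence is read.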
# [13] = target: Dual specificity protein kinase CLK4 (Homo sapiens) (UniProt Q9HAZ1); assay: qHTS Assay for Inhibitors of CDC-like Kinase 4 (ADP-FP Assay) (AID 1795); conditions: Transcreener ADP fluorescence polarization; series mostly up to 50 µM; also: nearly all actives have a fitted effect of over 60% in size; also: potency is read from the fitted curve at half-maximal effect
# Outline: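 Recombinant human Clk4 (6.25 nM) phosphorylated RS repeat peptide (100 uM) with 1 uM ATP in Tris pH 7.5/MgCl2/EGTA/DTT/Triton buffer for one hour. ADP was quantified by Transcreener competitive fluorescence polarization against an ADP calibration curve.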
# [14] = target: Ubiquitin carboxyl-terminal hydrolase 1 (Homo sapiens) (UniProt O94782); assay: Inhibitors of USP1/UAF1: Pilot qHTS (AID 504865); conditions: purified USP1/UAF1, Ub-rhodamine cleavage fluorescence; series mostly up to 54.9 µM;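 also: rhodamine fluorescence freed from ubiquitin-rhodamine substrate followed over time; top concentration of the series differs between compounds; % is scaled to controls: 0 for no effect and ±100 for the full control effect; nearly all actives have a fitted effect of over 35% in size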
# Chain of Ubiquitin carboxyl-terminal hydrolase 1 (Homo sapiens) (O94782 whole entry, looked up): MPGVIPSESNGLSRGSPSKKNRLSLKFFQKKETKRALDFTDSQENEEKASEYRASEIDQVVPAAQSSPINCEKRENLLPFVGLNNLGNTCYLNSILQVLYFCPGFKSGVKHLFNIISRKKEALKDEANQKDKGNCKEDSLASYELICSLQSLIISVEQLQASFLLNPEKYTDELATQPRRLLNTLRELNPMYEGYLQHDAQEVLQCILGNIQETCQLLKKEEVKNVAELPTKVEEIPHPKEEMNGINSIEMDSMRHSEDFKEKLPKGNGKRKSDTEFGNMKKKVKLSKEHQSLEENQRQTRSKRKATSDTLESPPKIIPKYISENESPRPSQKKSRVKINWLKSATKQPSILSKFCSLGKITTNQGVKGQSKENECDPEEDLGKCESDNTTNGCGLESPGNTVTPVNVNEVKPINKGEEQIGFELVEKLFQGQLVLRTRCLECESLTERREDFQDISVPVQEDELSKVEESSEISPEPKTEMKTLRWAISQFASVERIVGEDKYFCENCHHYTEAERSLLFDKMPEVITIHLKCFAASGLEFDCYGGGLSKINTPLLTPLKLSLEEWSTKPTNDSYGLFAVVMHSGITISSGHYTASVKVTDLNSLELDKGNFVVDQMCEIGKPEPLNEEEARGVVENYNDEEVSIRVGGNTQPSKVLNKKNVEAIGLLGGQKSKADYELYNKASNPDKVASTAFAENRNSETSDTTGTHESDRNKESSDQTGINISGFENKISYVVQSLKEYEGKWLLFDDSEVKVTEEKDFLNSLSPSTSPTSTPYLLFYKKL
# Outline: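 USP1/UAF1 complex (1nM) preincubated with compound 15 min at room temperature, then Ub-Rho substrate (150nM final) added. Fluorescence read kinetically at 480/540 nm, 6 reads every 60 seconds. Buffer: 50mM HEPES pH 7.8, 0.5mM EDTA, 0.1 mg/ml BSA, 1mM TCEP, 0.01% Tween-20.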
# [15] = Primary qHTS for small molecule stabilizers of the endoplasmic reticulum resident proteome: Secreted ER Calcium Modulated Protein (SERCaMP) assay (AID 1508630); conditions: SH-SY5Y GLuc-SERCaMP (Gaussia luciferase released on ER calcium loss) secretion, thapsigargin, luminescence; series mostly up to 38.4 µM; also: % is scaled to controls: 0 for no effect and ±100 for the full control effect
# Outline: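 The SH-SY5Y reporter protocol was run at 3 concentrations up to 38.3 uM (primary) or 11 concentrations (follow-up): 16 h compound, 100 nM thapsigargin for 4 h, then extracellular luciferase luminescence.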
# [16] = target: Cytochrome P450 3A4 (Homo sapiens) (UniProt P08684); assay: qHTS Assay for Inhibitors and Substrates of Cytochrome P450 3A4 (AID 884); conditions: recombinant CYP3A4, Luciferin-PPXE luminescence; series mostly up to 57.1 µM; also: potency is read from the fitted curve at half-maximal effect; nearly all actives have a fitted effect of over 50% in size
# Outline: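 Luminescent readout of luciferin produced by CYP3A4 (20 nM) dealkylation of Luciferin-PPXE, 25 uM (its KM). NADPH-driven reaction ran 60 min at RT after 10 min compound preincubation; data scaled to 57 uM ketoconazole as 100% inhibition.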
# [17] = target: Cytochrome P450 2C19 (Homo sapiens) (UniProt P33261); assay: qHTS Assay for Inhibitors and Substrates of Cytochrome P450 2C19 (AID 899); conditions: recombinant CYP2C19, luciferin-H EGE luminescence; series mostly up to 57.1 µM; also: potency is read from the fitted curve at half-maximal effect; nearly all actives have a fitted effect of over 60% in size
# Outline: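 5nM enzyme + 10uM Luciferin-H EGE (=KM), 50mM KPO4; cpd pin-transferred, 10 min 37C; NADPH regen, 60 min 37C; stopped w/ luciferin detection reagent, 20 min; luminescence. Normalized to 57uM ketoconazole (AC100).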
# [18] = target: Cytochrome P450 2C9 (Homo sapiens) (UniProt P11712); assay: qHTS Assay for Inhibitors and Substrates of Cytochrome P450 2C9 (AID 883); conditions: recombinant CYP2C9, luciferin-H luminescence, 60 min; series mostly up to 57.1 µM; also: % is scaled to controls: 0 for no effect and ±100 for the full control effect; nearly all actives have a fitted effect of over 60% in size
# Chain of Cytochrome P450 2C9 (Homo sapiens) (P11712 whole entry, looked up): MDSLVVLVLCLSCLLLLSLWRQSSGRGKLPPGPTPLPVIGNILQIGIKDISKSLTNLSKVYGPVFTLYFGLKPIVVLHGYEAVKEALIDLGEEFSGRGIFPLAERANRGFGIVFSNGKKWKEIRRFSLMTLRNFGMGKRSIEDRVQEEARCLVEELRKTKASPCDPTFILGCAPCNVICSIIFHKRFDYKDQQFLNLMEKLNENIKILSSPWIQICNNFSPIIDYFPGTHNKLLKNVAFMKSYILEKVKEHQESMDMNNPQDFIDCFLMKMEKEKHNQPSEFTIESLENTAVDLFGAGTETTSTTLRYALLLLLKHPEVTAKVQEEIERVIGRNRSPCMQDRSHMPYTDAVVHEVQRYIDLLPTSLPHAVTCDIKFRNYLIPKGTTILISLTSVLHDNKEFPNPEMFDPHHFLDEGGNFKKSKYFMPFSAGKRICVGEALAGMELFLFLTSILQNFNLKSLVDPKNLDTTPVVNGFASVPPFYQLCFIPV
# Outline: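 Inhibition of CYP2C9 is scored as loss of luminescence, with 57uM sulphaphenazole defining 100% inhibition. Substrate Luciferin-H is used at 100uM, equal to its KM; enzyme at 10nM in 25mM KPO4, 60 min at 37C with NADPH regeneration.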
Compound,Potency [1],"activity change, negative = inhibition [2]",Potency [3],"activity change, negative = inhibition [4]","activity, negative = inhibition [5]",Potency [6],Potency [7],Potency [8],Potency [9],Potency [10],Potency [11],Potency [12],Potency [13],Potency [14],outcome [15],Potency [16],Potency [17],"activity change, negative = inhibition [18]"
COc1ccc(-n2c(=O)c(-c3cccc(F)c3)nc3cncnc32)cc1,> 11.4 µM,-4.56%,3.98 µM (active),7.82%,-17.1%,> 9.22 µM,> 46 µM,inactive,inactive,inactive,inactive,inactive,inactive,inactive,inactive,–,–,–
Cn1c(=O)c(-c2ccc(F)c(F)c2)nc2cncnc21,> 11.4 µM,10%,0.158 µM (active),-5.02%,-7.37%,> 9.22 µM,> 46 µM,inactive,inactive,inactive,inactive,inactive,inactive,inactive,inactive,–,–,–
Cc1ccccc1-c1cncnc1NCc1cccnc1,> 11.4 µM,-2.76%,15.8 µM (active),-14.1%,4.91%,> 46 µM,> 46 µM,inactive,inactive,inactive,inactive,inactive,inactive,inactive,inactive,0.631 µM (active),0.398 µM (active),–
CN(C)C(=O)c1ccc(-c2cncnc2Nc2ccccc2)cc1,> 11.4 µM,-7.47%,31.6 µM (active),1.8%,-6.42%,> 46 µM,> 46 µM,inactive,inactive,inactive,inactive,inactive,inactive,inactive,inactive,–,–,–
CNc1nc(-c2cccnc2)nc2ccccc12,> 11.4 µM,14.7%,0.1 µM (active),2.11%,-3.74%,> 46 µM,> 46 µM,inactive,inactive,inactive,4.47 µM (active),6.31 µM (active),3.98 µM (active),inactive,inactive,6.31 µM (active),–,82.3% [at 2.29 µM]
COc1ccc(CNc2ccnc(-c3ccc(C(=O)N(C)C)cc3)n2)c(OC)c1,> 11.4 µM,-20%,12.6 µM (active),-8.82%,-4.52%,> 46 µM,> 46 µM,inactive,inactive,inactive,inactive,inactive,inactive,inactive,inactive,–,–,–
CN(C)C(=O)c1ccc(-c2nccc(Nc3ccc(F)cc3)n2)cc1,> 11.4 µM,-14.3%,6.31 µM (active),-12.1%,-4.15%,> 46 µM,> 46 µM,inactive,inactive,inactive,inactive,inactive,inactive,inactive,inactive,–,–,–
N#CCCn1c(=O)c(-c2cc(F)cc(F)c2)nc2cnc(N3CCOCC3)nc21,> 11.4 µM,2.2%,3.16 µM (active),20.1%,12.6%,> 9.22 µM,> 46 µM,inactive,inactive,inactive,inactive,inactive,inactive,inactive,inactive,–,–,–
COc1ccc(CNc2ncncc2-c2c(C)noc2C)c(OC)c1,> 11.4 µM,-10.6%,25.1 µM (active),9.48%,2.92%,> 46 µM,> 46 µM,inactive,inactive,inactive,inactive,inactive,inactive,inactive,inactive,1.26 µM (active),–,–
Cc1cccc(CNc2ncncc2-c2cccnc2)c1,> 11.4 µM,11.8%,0.794 µM (active),12%,10.4%,> 46 µM,> 46 µM,inactive,inactive,inactive,inactive,inactive,inactive,inactive,inactive,0.631 µM (active),–,–
Cc1cccc(CNc2ncncc2-c2ccc(C(=O)N(C)C)cc2)c1,> 11.4 µM,-19%,15.8 µM (active),11.4%,1.97%,> 46 µM,> 46 µM,inactive,inactive,inactive,inactive,inactive,inactive,inactive,inactive,0.631 µM (active),–,–

# From PubChem BioAssay (NCATS)
